Screening data from PubChem.
Shown are actives, neighbours in structure and some others; about 8.5% of the full set was active somewhere.
NPSR antagonist – qHTS Assay for Antagonists of the Neuropeptide S Receptor: cAMP Signal Transduction; Q6W5P4; CHO-NPSR cells, cAMP TR-FRET, antagonist mode; Potency, µM (top dose mostly 38.3 µM), for the others: at the top dose activity change, negative = inhibition, actives largely listed as inhibitors; 220,000 compounds, 1% hits; note: potency is the fitted concentration of half-maximal effect; nearly all actives have a fitted effect of over 50% in size
RGS12 GoLoco inh – qHTS Assay for Inhibitors of RGS12 GoLoco Motif Activity (Red Fluorophore); Gai1:RGS12 GoLoco peptide FP, rhodamine, 10 min; Potency, µM (series often up to 61.6 µM), for inactives: at the top dose activity, negative = inhibition, usual class: inhibitors; 230,000 compounds, 0.44% hits; active = well fitted inhibition curve with a large enough effect, not every such curve was filed as active; inactive = no such curve, though single readings can be large or run the other way; note: potency is the fitted concentration of half-maximal effect; nearly all actives have a fitted effect of over 30% in size
JMJD2E inh – qHTS Assay for Inhibitors of Human Jumonji Domain Containing 2E (JMJD2E); Potency, µM (series often up to 57.1 µM), without a hit: top-dose activity change, negative = inhibition, usual class: inhibitors; JMJD2E catalytic domain, FDH-coupled NADH fluorescence (FDH is formaldehyde dehydrogenase); Lysine-specific demethylase 4E (Homo sapiens), B2RXH2; 230,000 compounds, 1.6% hits; active = well fitted inhibition curve with a large enough effect, not every such curve was filed as active; inconclusive = small, poorly fitted or top-dose-only effect, or another doubt; inactive = no such curve, though single readings can be large or run the other way;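 note: potency is the fitted concentration of half-maximal effect; 0% = wells with enzyme and -100% = buffer wells without enzyme; nearly all actives have a fitted effect of over 50% in size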
Sfp inh – qHTS Assay for Inhibitors of Bacillus subtilis Sfp phosphopantetheinyl transferase (PPTase); Potency, µM, inactives show largest response in the series, negative = inhibition, actives largely listed as inhibitors; Biochemical Sfp PPTase activity, qHTS; 310,000 compounds, 3.5% hits; AID 1490, 2009;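 note: the enzyme is Sfp with the accession as filed and its product quenches rhodamine fluorescence; potency is the fitted concentration of half-maximal effect; 0% = enzyme reaction without inhibitor and -100% = no enzyme wells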
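Compounds were incubated with enzyme (final 15 nM) for 15 min at room temperature before substrate addition started the reaction. Fluorescence at 525 nm excitation, 598 nm emission was recorded immediately and after 30 minutes.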
FBPA coupling cs – qHTS Assay for Inhibitors of Fructose-1,6-bisphosphate Aldolase from Giardia Lamblia: Coupling assay counterscreen | coupling enzyme system counterscreen, AmpLite Red fluorescence | activity change, negative = inhibition, % at 58.2 µM, hits read low | 290,000 compounds, 0.67% hits | AID 2472, 2010; in the data active = activity change below about -30%
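Fluorescence at 525 nm excitation and 598 nm emission measured inhibition of the coupled detection system without aldolase. Compounds (at 57.5 uM final) were preincubated 10 min at room temperature with coupling enzyme reagent before a 20 min substrate/AmpLite Red step.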
ALDH1A1 inh – qHTS Assay for Inhibitors of Aldehyde Dehydrogenase 1 (ALDH1A1); Aldehyde dehydrogenase 1A1 (Homo sapiens), P00352; Potency, µM (top dose mostly 75.3 µM), for the others: at the top dose activity, negative = inhibition, most hits filed as inhibitors; 220,000 compounds, 7.3% hits; Purified ALDH1A1, NADH fluorescence, propionaldehyde substrate; AID 1030, 2008; active = well fitted inhibition curve with a large enough effect, not every such curve was filed as active; inconclusive = small, poorly fitted or top-dose-only effect, or another doubt; inactive = no such curve, though single readings can be large or run the other way;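 note: potency is the fitted concentration of half-maximal effect; plate controls were no enzyme wells and a reference inhibitor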
Target sequence (P00352 whole entry, looked up): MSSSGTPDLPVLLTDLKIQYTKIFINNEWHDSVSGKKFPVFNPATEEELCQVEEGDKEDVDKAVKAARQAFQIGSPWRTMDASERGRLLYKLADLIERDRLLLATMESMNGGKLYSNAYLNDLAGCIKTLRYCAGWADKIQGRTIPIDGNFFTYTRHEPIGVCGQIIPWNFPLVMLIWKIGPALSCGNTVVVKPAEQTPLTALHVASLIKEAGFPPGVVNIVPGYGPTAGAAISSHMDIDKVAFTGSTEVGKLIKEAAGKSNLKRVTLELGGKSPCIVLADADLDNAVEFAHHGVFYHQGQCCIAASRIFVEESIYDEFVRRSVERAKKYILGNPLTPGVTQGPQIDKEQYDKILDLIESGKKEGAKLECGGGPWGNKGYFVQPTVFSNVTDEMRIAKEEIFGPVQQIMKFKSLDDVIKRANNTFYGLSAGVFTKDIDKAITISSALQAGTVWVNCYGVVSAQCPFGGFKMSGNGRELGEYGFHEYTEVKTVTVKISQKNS
An asterisk follows results filed as active; ? = inconclusive; · = not tested or not shown; [ ] = remark or other dose. Unless noted, calls come from the whole dose curve; as a rule, active = well fitted curve in the direction sought with a large enough effect; inconclusive = small, poorly fitted or top-dose-only effect, or another doubt; inactive = no such curve, though single readings can be large; an effect the other way counts as inactive or inconclusive. Unless noted, % is set by controls: 0 for no effect and ±100 for the full control effect.

SMILES	NPSR antagonist	RGS12 GoLoco inh	JMJD2E inh	Sfp inh	FBPA coupling cs	ALDH1A1 inh
Cc1cccc(-c2nc3ccccc3c(=O)n2NC(=S)N(C)C)c1	6%	-17%	-7%	32µM*	5	8.9µM*
CC(C)C(=O)Nc1ccc(C(=O)N2CCN(C(=O)c3ccco3)CC2)cc1	10%[46.1 µM]	-11%	3%	?	5	-20%
O=C(Nc1ccccc1-c1ccccc1)c1ccccc1	·	·	·	-4%	0	·
O=C(O)c1cc(S(=O)(=O)NCc2ccco2)c(Cl)cc1Cl	2%[46.1 µM]	1%	4%	-17%	3	20µM*
CCCCCc1n[nH]c2c1CCCC2	6%	4%	-12%	3%	-5	·
Cc1cc(-c2csc(N)n2)c(C)n1CCc1ccccc1	-15%[46.1 µM]	101%	-4%	45µM*	-5	?
Cc1c(O)c2cccnc2[nH]c1=O	18%	6%	7%	22%	0	10%
CN(C1=C(NC(=O)c2ccc(Cl)cc2)C(=O)c2ccccc2C1=O)c1ccccc1	-22%[46.1 µM]	·	3%	-4%	-55*	?
O=C1[C@H]2[C@H](ON3CCCC[C@H]23)C(=O)N1c1cccc(C(F)(F)F)c1	9%	6%	11%	15%	-1	-4%
COc1ccccc1NC(=S)c1ccccc1	9%	0%	5%	32µM*	1	28µM*
COc1cccc(/C=N/NC(=O)Cn2nc(C)c([N+](=O)[O-])c2C)c1O	3%[46.1 µM]	·	11µM*	12%	5	8%
Cc1cc(C(=O)CSc2nncs2)c(C)n1Cc1ccco1	5%	-11%	-16%	-14%	-1	?
CN(Cc1ccccc1Cl)C(=O)C1CCC(=O)N(C2CCCCCC2)C1 (stereo not given)	·	·	·	8%	-1	·
Cc1ccc(C(=O)/C=C/NCc2ccc(F)cc2)cc1	2%	-6%	-4%	-7%	-1	14µM*
Cc1cc2oc(=O)cc(CN3CCC(C)CC3)c2cc1Cl	-1%[46.1 µM]	3%	-1%	-3%	5	20µM*
CC(C)OC(=O)C1Cc2ccccc2CN1S(=O)(=O)c1cccs1 (stereo not given)	·	·	·	7%	0	·
O=C(Nc1ccc(Cl)cc1)N1CCSC1=NCc1ccccc1	9%	7%	5%	19%	3	·
Cc1ccc(-c2nn(-c3ccccc3)cc2/C=C(\C#N)c2cccc(C#N)c2)o1	-17%[46.1 µM]	2%	9%	-29%	-3	22µM*
COc1ccc(CNC(=O)CN(Cc2ccc(OC)cc2)C(=O)c2csnn2)cc1	-12%	11%	-7%	-5%	4	2.2µM*
CCOc1ccc(-n2cnc3sc(C)c(C)c3c2=O)cc1	·	·	·	4%	2	·
O=C(Cn1nnc2ccccc2c1=O)N[C@@H](Cc1ccccc1)C(=O)O	28%	-1%	0%	-9%	5	·
COc1cc(N/N=C(\C)c2ccc(O)c(C)c2)nc(-c2ccccc2)n1	?	6%	32µM*	9%	-3	-17%
COc1cccc(Cn2c(Oc3ccccc3)nc3c2c(=O)n(C)c(=O)n3C)c1	-9%[46.1 µM]	1%	7%	-14%	3	0.25µM*
CC(C)CCOc1ccc(C2(C)NC(=O)NC2=O)cc1 (stereo not given)	·	·	·	9%	2	·
S=C(NCCN1CCOCC1)N/N=C/c1ccccc1	-1%[46.1 µM]	-4%	2%	-14%	0	9%
O=C1NC2(CCCCC2)NN1c1ccccc1	-1%[46.1 µM]	-7%	7%	6%	3	-5%
COc1cccc(C2=NOC(C(=O)Nc3cccc(C(C)=O)c3)C2)c1 (stereo not given)	-19%[46.1 µM]	4%	-3%	16%	-3	4µM*
